Laboratory results: PMC5540273 (PLoS ONE, 2017)

How the values were obtained:
Conditions in all cases: concentration: 1 μM,replicates: in singlicate; n = 1
[1] = system: T1, RSK4(Kin.Dom.1-N-terminal)
T1 construct: gene RPS6KA6

[2] = system: T2, RSK4(Kin.Dom.2-C-terminal)
T2 construct: gene RPS6KA6

S6K1 = system: S6K1
SBK1 = system: SBK1
SGK2 = system: SGK2
SGK3 = system: SGK3
SGK = system: SGK
SIK2 = system: SIK2
SIK = system: SIK
SLK = system: SLK
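Note: KINOMEscan kinase panel screen.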

| Compound | %Inh [1] [%] | %Inh [2] [%] | %Inh (S6K1) [%] | %Inh (SBK1) [%] | %Inh (SGK2) [%] | %Inh (SGK3) [%] | %Inh (SGK) [%] | %Inh (SIK2) [%] | %Inh (SIK) [%] | %Inh (SLK) [%] |
| --- | --- | --- | --- | --- | --- | --- | --- | --- | --- | --- |
| CCCC(=O)Nc1n[nH]c2ncccc12 [SB-601436] | 0 | 0 | 0 | 2 | 17 | 10 | 7 | 0 | 0 | 0 |
| CNC(=O)c1ccccc1Nc1nc(Nc2cccc(CS(C)(=O)=O)c2)ncc1C.O=CO [GSK1520489] | 99.6 | 49 | 85 | 90 | 14 | 42 | 71 | 95 | 99.6 | 99.9 |
| CC(=O)Nc1ccc(-c2cc3ncnc(SCC(=O)O)c3s2)cc1 | 13 | 18 | 0 | 22 | 0 | 39 | 0 | 24 | 6 | 18 |
| O=C(Nc1n[nH]c2cc(-c3ccco3)ccc12)C1CC1 [SB-737447] | 26 | 10 | 4 | 23 | 30 | 34 | 47 | 0 | 0 | 13 |
| Cc1ccn2nc(-c3ccc(F)cc3)c(-c3ccncc3)c2c1.Cl [GW457859] | 0 | 85 | 1 | 10 | 0 | 5 | 22 | 0 | 0 | 2 |
| Cn1ccc2ncnc(Oc3ccc(NC(=O)Nc4cnn(C(C)(C)C)c4)c(Cl)c3)c21 | 22 | 0 | 1 | 0 | 12 | 2 | 10 | 10 | 14 | 79 |
| CCn1c(-c2nonc2N)nc2cncc(CNC3CCNCC3)c21.Cl [SB-747651] | 10 | 25 | 60 | 25 | 7 | 43 | 0 | 0 | 0 | 9 |
| NC(=O)Nc1sc(-c2ccc(F)cc2)cc1C(N)=O [GW789449] | 76 | 4 | 3 | 16 | 10 | 31 | 1 | 16 | 21 | 25 |
| COc1cc2nccc(Nc3ccc(Oc4ccccc4)cc3)c2cc1OC.Cl [GI261656] | 0 | 9 | 0 | 0 | 0 | 0 | 0 | 0 | 0 | 26 |
| Cc1ccc(Nc2ccnc(Nc3ccc4c(c3)CS(=O)(=O)C4)n2)cc1O.Cl [GW579362] | 0 | 35 | 1 | 55 | 0 | 9 | 0 | 60 | 58 | 99.2 |
| Cn1ccc2ncnc(Oc3ccc(NC(=O)Nc4cncc(C(F)(F)F)c4)c(Cl)c3)c21 | 0 | 12 | 0 | 0 | 0 | 0 | 0 | 0 | 0 | 20 |
| CCn1c(-c2nonc2N)nc2cncc(Br)c21 [SB-738004] | 64 | 29 | 45 | 8 | 0 | 66 | 45 | 7 | 15 | 0 |
| CCN1CCN(CCCC(=O)Nc2n[nH]c3nc(-c4ccc(O)cc4)c(Br)cc23)CC1 [SB-731579] | 20 | 0 | 0 | 10 | 0 | 0 | 0 | 0 | 0 | 78 |
| CS(=O)(=O)Nc1ccc(-c2ccnc3[nH]ccc23)cc1 [GSK993273] | 27 | 60 | 37 | 55 | 13 | 12 | 24 | 39 | 9 | 49 |
| Cn1ccc2ncnc(Oc3ccc(NC(=O)Nc4cccc(C(F)(F)F)c4)c(F)c3)c21 | 0 | 2 | 22 | 0 | 0 | 2 | 0 | 3 | 28 | 54 |
| Cn1cc(-c2cccc3c(N)c(C(N)=O)nnc23)cn1 | 22 | 3 | 22 | 19 | 45 | 64 | 78 | 17 | 24 | 0 |
| OCCn1cc(-c2cnc3nnn(Cc4ccc5ncccc5c4)c3n2)cn1 | 0 | 1 | 0 | 0 | 0 | 15 | 0 | 0 | 0 | 0 |

| Compound | %Inh [1] [%] | %Inh [2] [%] | %Inh (S6K1) [%] | %Inh (SBK1) [%] | %Inh (SGK2) [%] | %Inh (SGK3) [%] | %Inh (SGK) [%] | %Inh (SIK2) [%] | %Inh (SIK) [%] | %Inh (SLK) [%] |
| --- | --- | --- | --- | --- | --- | --- | --- | --- | --- | --- |
| COC(=O)c1cccc(NC(=O)NC2CCN(c3ccnc(NCc4ccc(F)cc4)n3)CC2)c1 [GSK1379860] | 0 | 0 | 0 | 32 | 0 | 0 | 0 | 0 | 5 | 2 |
| Nc1nccc(-c2ccc3c(N)n[nH]c3c2)n1 [GSK1034945] | 59 | 24 | 1 | 25 | 4 | 24 | 0 | 0 | 0 | 25 |
| C[C@@H]1CCN(C(=O)N2CCCC2)C[C@@H]1N(C)c1ncnc2[nH]ccc12 | 18 | 31 | 2 | 19 | 3 | 27 | 0 | 6 | 11 | 21 |
| CC(C(=O)NC1CCN(c2ccnc(Nc3ccc(F)cc3)n2)C1)c1ccc(Cl)cc1 (stereo not shown) [GSK1379713] | 0 | 0 | 0 | 7 | 0 | 0 | 0 | 0 | 0 | 17 |
| Cn1ccc2ncnc(Oc3ccc(NC(=O)Nc4ccnc(C(F)(F)F)c4)c(Cl)c3)c21 | 0 | 2 | 0 | 0 | 10 | 0 | 9 | 8 | 4 | 10 |
| CC(C)c1nc(-c2cccc(NS(=O)(=O)c3ccccc3)c2)c(-c2ccnc(Nc3ccc4c(c3)CN(C)CC4)n2)s1 [GSK1649598] | 0 | 46 | 66 | 43 | 35 | 53 | 77 | 87 | 99.6 | 88 |
| O=C(NOCC1CC1)c1cc(Br)c(F)c(F)c1Nc1ccc(I)cc1Cl | 0 | 21 | 19 | 0 | 0 | 0 | 0 | 21 | 0 | 3 |
| C[C@@H](Oc1cc(-n2cnc3ccc(-c4ccncc4)cc32)sc1C(N)=O)c1ccccc1Cl [GSK483724] | 12 | 0 | 0 | 6 | 14 | 0 | 7 | 0 | 11 | 95.5 |
| N#Cc1cccc(C(=O)NC2CCN(c3ccnc(Nc4ccc(F)cc4)n3)C2)c1 (stereo not shown) [GSK1379708] | 0 | 0 | 1 | 2 | 5 | 0 | 0 | 0 | 7 | 16 |
| O=C(Nc1cccc(Oc2ccc3nccn3n2)c1)Nc1cccc(C(F)(F)F)c1 | 0 | 0 | 0 | 0 | 8 | 8 | 0 | 16 | 17 | 0 |
| COc1cc2c(Nc3ccc(NC(=O)c4ccccc4)cc3)ncnc2cc1OCCCN1CCOCC1 [GSK301329] | 0 | 0 | 24 | 14 | 2 | 1 | 0 | 4 | 2 | 58 |
| Cn1ccc2ncnc(Oc3ccc(NC(=O)Nc4cccc(C(F)(F)F)c4)c(Cl)c3)c21 | 0 | 41 | 2 | 0 | 0 | 0 | 0 | 9 | 10 | 63 |
| FC(F)(F)c1cc(Br)cc(Nc2nccc(-c3cnn4ncccc34)n2)c1 [GW810578] | 13 | 0 | 4 | 0 | 0 | 17 | 2 | 0 | 14 | 13 |
| NC(=O)c1ccc(-c2cc3ncnc(SCC(=O)O)c3s2)cc1 | 0 | 0 | 15 | 0 | 0 | 0 | 0 | 7 | 6 | 10 |
| COc1cccc(C2=C(Nc3cccc(Cl)c3)C(=O)NC2=O)c1 [SB-341556] | 43 | 76 | 23 | 19 | 0 | 9 | 3 | 99.9 | 0 | 92.2 |
| CS(=O)c1ccc(-c2coc3ccc(-c4n[nH]c(=O)o4)cc23)cc1 (stereo not shown) | 6 | 27 | 3 | 85 | 12 | 15 | 31 | 11 | 2 | 9 |
| Cc1cccc2c(-c3ccncc3)c(-c3ccc(F)cc3)nn12.Cl [GW461487] | 21 | 83 | 5 | 8 | 8 | 13 | 0 | 0 | 0 | 15 |
